Bioassay records as filed in PubChem.
Hits are enriched below; roughly 4.6% of the tested compounds scored in any of these assays.
tim23-1 inh – tim23-1 yeast growth inhibition; S. cerevisiae tim23-1 growth, BacTiter-Glo luminescence, 24 h; inhibition, % at 20 µM; hit rate 1.3% among 330,000;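 active means growth inhibition of the mutant yeast at or above 50%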;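 further: temperature-sensitive mutant grown at 25 °C; plate controls were DMSO-treated mutant yeast for no effect and medium wells lacking yeast for full effect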
NLRP3 yeast inh – NALP3 inhibition in yeast; Yeast reconstituted NLRP3/ASC/caspase-1, beta-gal luminescence, 24 h; inhibition, % at 10 µM; hit rate 0.39% among 330,000;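 active means inhibition of 50% or more; inactive means inhibition below 50%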;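 further: plate controls were induced DMSO wells for no effect and uninduced yeast grown without galactose for full effect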
SKKanGAS inh – inhibitors of SKKanGAS S. pyogenes growth in kanamycin (SK-promoter or general growth effect). BacTiter-Glo, 6 h. inhibition, % at 7.5 µM. hit rate 1.3% among 300,000. AID 1662;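 active means mean replicate score, as percent of positive control median, at least 50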;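 further: strain carries kanamycin resistance gene driven by streptokinase promoter and grows in 40 µg/ml kanamycin; loss of luminescence reflects streptokinase promoter inhibition or plain growth inhibition; 0% = median of DMSO wells and 100% = positive control at its reference dose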
PfHsp90 yeast 2 – growth inhibition of yeast expressing Plasmodium Hsp90. inhibition, % at 9.4 µM. S. cerevisiae expressing PfHsp90, BacTiter-Glo ATP, 48 h; yeast lacking PDR1 and PDR3 efflux regulators. AID 504621. hit rate 0.32% among 310,000;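 active means every replicate shows inhibition above about 80%, whatever the replicate mean, limit read from the data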;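 further: 0% = DMSO neutral controls and 100% = 20 µM radicicol positive controls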
tim10-1 inh – growth inhibitors of tim10-1 mutant yeast; AID 463190; hit rate 2.2% among 330,000; S. cerevisiae tim10-1 ts strain growth, BacTiter-Glo, 24 h; inhibition, % at 20 µM;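 active means inhibition of at least 40%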;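 further: mutant grown at 25 °C; 0% = DMSO wells with yeast and 100% = wells holding no yeast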
TIM10 inh – TIM10 yeast growth inhibition. S. cerevisiae TIM10 strain growth, BacTiter-Glo luminescence, 24 h. inhibition, % at 10 µM. hit rate 1.4% among 330,000;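 active means inhibition of 40% or more at the single tested concentration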;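 further: wild-type TIM10 isogenic control strain grown at permissive 25 °C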
NALP3 confirm – confirmation of NALP3 inhibitors in yeast | shares compounds with NLRP3 yeast inh | yeast expressing human NALP3, luminescence | inhibition, % at 10 µM | hit rate 81% among 1,300; in the data active means inhibition above about 48%
Casp1-ASC yeast – counter-screen for NALP3 inhibitors: yeast caspase-1-ASC | yeast expressing Caspase-1-ASC, luminescence counter screen | hit rate 66% among 1,000 | shares compounds with NLRP3 yeast inh | inhibition, % at 10 µM
NALP3 retest – yeast NALP3 inhibition, confirmed on retest | shares compounds with NLRP3 yeast inh | yeast expressing human NALP3, luminescence read-out | inhibition, % at 10 µM | hit rate 53% among 1,000 | AID 488794
tim10-1 confirm – confirmation of tim10-1 mutant yeast growth inhibitors. shares compounds with tim10-1 inh. S. cerevisiae tim10-1 ts strain growth, BacTiter-Glo, 24 h. inhibition, % at 20 µM. hit rate 56% among 7,400. AID 463213;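 active means inhibition of yeast growth at or above a set limit in either of two repeat tests at 20 µM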;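 further: tim10-1 mutant grown at permissive 25 °C to find synthetic lethal compounds; 0% = DMSO yeast wells and 100% = medium wells without yeast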
tim10 confirm – confirmation of TIM10 yeast growth inhibitors | shares compounds with TIM10 inh | S. cerevisiae tim10 strain growth, BacTiter-Glo luminescence, 24 h | inhibition, % at 10 µM | hit rate 63% among 4,600 | AID 463215;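 active means inhibition of yeast growth at or above a set limit in either of two replicates at 10 µM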;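 further: this counterscreen used the strain with wild-type TIM10; 0% = yeast with DMSO and 100% = medium wells lacking yeast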
* hit, by the source's call; nt = not tested or not shown; ! = a repeat was not active. Unless noted, no stated cut-off is given here; in the data, active means inhibition above about 50%; inactive means the rest.

SMILES | tim23-1 inh | NLRP3 yeast inh | SKKanGAS inh | PfHsp90 yeast 2 | tim10-1 inh | TIM10 inh | NALP3 confirm | Casp1-ASC yeast | NALP3 retest | tim10-1 confirm | others
COc1cccc(C(c2c(C)[nH]n(-c3ccccc3)c2=O)c2c(C)[nH]n(-c3ccccc3)c2=O)c1O | 41 | 4 | 2 | -2 | 25 | 33 | nt | nt | nt | nt
CC(=O)Nc1ccc(-c2cn3ccsc3n2)cc1 | 7 | 11 | -5 | -18 | -14 | 4 | nt | nt | nt | nt
CC(=O)c1ccc(NC(=O)C(C)NCc2ccccc2Cl)cc1 (centres undefined) | 16 | 24 | 0 | nt | 2 | 17 | nt | nt | nt | nt
Oc1c(Cl)cc(Cl)cc1Sc1cc(Cl)cc(Cl)c1O | 34 | 97* | 106* | nt | -80 | 45* | 99* | nt | nt | nt | tim10 confirm=39*
COc1ccc(CN(C(=O)c2ccccc2Br)C2CCS(=O)(=O)C2)cc1 (centres undefined) | 13 | 17 | -3 | 14 | 5 | 6 | nt | nt | nt | nt
COc1ccc(-c2nc(SCc3ccccc3)n(C(=O)c3ccco3)n2)cc1 | 12 | 18 | 5 | 8 | 7 | 3 | nt | nt | nt | nt
O=C(Nc1ccccc1)c1ccccc1N=Cc1ccccc1O | 12 | 17 | 20 | 11 | -5 | 4 | nt | nt | nt | nt
O=C1/C(=C/c2ccccc2[N+](=O)[O-])COc2ccccc21 | -37 | 71* | 15 | -29 | 25 | 79* | 62* | 85* | 74* | nt | tim10 confirm=89*
COc1ccccc1C(=O)NC(CCSC)C(=O)NCCCn1nc(C)cc1C (centres undefined) | 9 | 11 | 3 | -11 | 8 | 0 | nt | nt | nt | nt
COc1ccc(Cl)cc1C(=O)Nc1nc2ccccc2[nH]1 | 31 | 72* | 12 | 25 | -23 | 22 | 78* | 77* | 72* | nt
CC(=O)NC(=S)Nc1ccc([N+](=O)[O-])cc1C | -1 | 16 | 0 | 11 | -1 | 0 | nt | nt | nt | nt
Cc1cc(C)c(C#N)c(SCc2nc3ccccc3[nH]2)n1 | 28 | 54* | 4 | 12 | 0 | 44* | 44 | 36 | 41 | nt | tim10 confirm=36*
CCNC(=O)COC(=O)c1csc2c1CCCC2 | 16 | 56* | -10 | 28 | 6 | -31 | 24 | nt | nt | nt
Cc1ccc(S(=O)(=O)n2cnc(C)c2)cc1 | 12 | 8 | -3 | -8 | 14 | 13 | nt | nt | nt | nt
Cn1nc(-c2ccccc2)c(C(=O)Nc2ccc(Cl)cc2)c1Cl | 8 | 81* | -4 | -41 | -12 | -30 | 86* | 55* | 31 | nt
N#Cc1cc2c(nc1SCc1nc3ccccc3[nH]1)CCC2 | 35 | 66* | 6 | nt | 42* | 73* | 79* | nt | nt | 35* | tim10 confirm=67*
COc1c[nH]n(C2CCCCC2)c(=O)c1=O | 40 | 57* | 2 | -4 | 23 | 40* | 77* | 59* | 67* | nt | tim10 confirm=23
Cc1cc2c(c(C)nn2-c2ccccc2)c(=O)o1 | 8 | 30 | -5 | 3 | 11 | -11 | nt | nt | nt | nt
Cc1ccc(-n2c(-c3ccccc3)c[nH]c2=S)cc1 | 12 | 56* | -2 | 3 | -6 | -20 | 28 | nt | nt | nt
Cc1ccc(C(=O)N2CCN(c3ccc(C(F)(F)F)cn3)CC2)cc1 | 14 | 17 | 0 | 21 | 20 | 22 | nt | nt | nt | nt
O=C(/C=C/c1c(F)cccc1Cl)c1ccc(O)cc1 | -35 | 91* | 18 | -78 | -151 | 74* | 87* | 58* | 47 | nt | tim10 confirm=62*
